Experiment [1] can be described thus: qHTS assay to identify small molecule agonists of the hypoxia (HIF-1) signaling pathway - cell viability counter screen (AID 1224844; calls by dose curve; further: nearly all actives have a fitted effect of over 50% in size). An outline of the steps: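 HRE-bla ME-180 cells in medium with 0.5% dialyzed FBS were preincubated 5 hrs at 37C, exposed to compounds for 17 hrs, then viability was read as CellTiter-Glo luminescence after 30 min at room temperature, in the reporter wells.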

Experiment [2] in a line: qHTS assay to identify small molecule agonists of H2AX (AID 1224845; active means well fitted activation curve with a large enough effect in the signal ratio in the repeat runs, not every such curve was filed as active; the % refers to the signal ratio). The essentials:
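Phospho-H2AX Ser139 measured by HTRF (ex 320 nm; em 665 and 620 nm) after 24 hr antibody incubation. Compounds, 15 concentrations, 0.76% DMSO, were applied to CHO-K1 cells for 3hr at 37C before lysis.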
For orientation: qHTS replaces the single test concentration by a dilution series.

Experiment [3] is described as follows: qHTS assay to identify small molecule agonists of the hypoxia (HIF-1) signaling pathway (AID 1224846; active means well fitted activation curve with a large enough effect in the signal ratio in the repeat runs, not every such curve was filed as active; the % refers to the signal ratio). The essentials: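 HRE-bla ME-180 cells (beta-lactamase reporter under hypoxia response element) were plated at 2,000 cells/well in medium with 0.5% dialyzed FBS, rested 5 hrs, then given compounds in DMSO for 17 hrs at 37C, 5% CO2. Reporter induction was read with CCF4-AM FRET substrate.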

Experiment [4] in a line: qHTS assay to identify small molecule antagonists of the estrogen related receptor (ERR) signaling pathway from Tox21 library (AID 1224848). Further: nearly all actives have a fitted effect of over 50% in size. An outline of the steps: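 Reading was by luminescence 30 min after ONE-Glo addition. Before that, ERR cells at 2,000 per well had rested 6 h at 37 C/5% CO2 and then received pin-tooled compounds in DMSO for 18 h at 37 C.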
Experiment [5] in a line: qHTS assay to identify small molecule agonists of the estrogen related receptor (ERR) signaling pathway from Tox21 library (AID 1224849; calls by dose curve; further: nearly all actives have a fitted effect of over 15% in size). The following applies: ERR reporter cell line, ONE-Glo luciferase, 18 h; at 92.4 µM (top of the series) unless noted. An outline of the steps: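 ERR reporter cell line (NTP) seeded, rested 6 h at 37 C/5% CO2, then pinned with Tox21 compounds in DMSO. After 18 h at 37 C, ONE-Glo luciferase luminescence was read following 30 min at room temperature.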

Experiment [6] is described as follows: qHTS RealTime-Glo MT Cell Viability Assay in HepG2 cells - 24 hour (AID 1224867). Further: nearly all actives have a fitted effect of over 50% in size. The essentials:
(§1)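 Cell number in HepG2 cultures estimated from NanoLuc luminescence generated by metabolic reduction of a prosubstrate by living cells. The homogeneous, nonlytic format allowed repeated reads at 0, 8, 16, 24, 32 and 40 h of compound exposure.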

Experiment [7] is described as follows: qHTS RealTime-Glo MT Cell Viability Assay in HEK293 cells - 32 hour (AID 1224868). Further: top concentration of the series differs between compounds; nearly all actives have a fitted effect of over 50% in size. The essentials: (§2)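 Homogeneous bioluminescent viability format in HEK293 cells (600 cells/well). Following 5 h at 37 C/5% CO2, 23 nL compound was pintooled; the signal was measured repeatedly during 40 h incubation.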
Experiment [8] in a line: A CellTox Green Cytotoxicity Assay to monitor cytotoxicity in HEK293 cells - 0 hour (AID 1224869). Further: nearly all actives have a fitted effect of over 50% in size. An outline of the steps: (§3)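 HEK293 cells premixed with CellTox Green dye were seeded at 600 cells/well and left 5 h at 37 C/5% CO2 before pin transfer of 23 nL compound in DMSO. Fluorescence from dye bound to dead-cell DNA was read during 40 h treatment.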
Experiment [9] can be described thus: qHTS RealTime-Glo MT Cell Viability Assay in HepG2 cells - 40 hour (AID 1224870). Further: nearly all actives have a fitted effect of over 50% in size. The essentials: (§4)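 Real-time viability: cells seeded at 600 per well together with NanoLuc and cell-permeant prosubstrate, compounds added after 5 h incubation. Luminescence tracked at 0, 8, 16, 24, 32 and 40 h of exposure.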
Experiment [10] is described as follows: A CellTox Green Cytotoxicity Assay to monitor cytotoxicity in HEK293 cells - 40 hour (AID 1224871). Further: nearly all actives have a fitted effect of over 45% in size. An outline of the steps: as §3
Experiment [11] is described as follows: qHTS RealTime-Glo MT Cell Viability Assay in HepG2 cells - 8 hour (AID 1224873). Further: nearly all actives have a fitted effect of over 55% in size. An outline of the steps:
as §4

Experiment [12] can be described thus: qHTS RealTime-Glo MT Cell Viability Assay in HEK293 cells - 40 hour (AID 1224874). Further: nearly all actives have a fitted effect of over 50% in size. Further: potency means the concentration at half of the fitted maximal effect. The following applies: RealTime-Glo luminescence; max response: stronger effect = lower value. The essentials:
(§5)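 HEK293 cells mixed with RealTime-Glo reagents (NanoLuc plus cell-permeant prosubstrate) at 600 cells/well, preincubated 5 h at 37 C/5% CO2, then given 23 nL compound in DMSO. Nonlytic luminescence from viable cells was read at 0, 8, 16, 24, 32 and 40 h.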

Experiment [13] can be described thus: A CellTox Green Cytotoxicity Assay to monitor cytotoxicity in HEK293 cells - 24 hour (AID 1224875). Further: nearly all actives have a fitted effect of over 45% in size. An outline of the steps: as §3
A short description of experiment [14]: A CellTox Green Cytotoxicity Assay to monitor cytotoxicity in HepG2 cells - 16 hour (AID 1224876). Further: nearly all actives have a fitted effect of over 45% in size. The essentials:
(§6)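 HepG2 cells were seeded together with the CellTox Green dye at 600 cells/well, left 5 h at 37 C/5% CO2, then given compounds in DMSO. Fluorescence from dye bound to dead-cell DNA was read repeatedly over 40 h of treatment at 37 C.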

Experiment [15] in a line: qHTS RealTime-Glo MT Cell Viability Assay in HepG2 cells - 32 hour (AID 1224877). Further: nearly all actives have a fitted effect of over 55% in size. An outline of the steps:
as §1

Experiment [16] can be described thus: A CellTox Green Cytotoxicity Assay to monitor cytotoxicity in HepG2 cells - 24 hour (AID 1224878). Further: nearly all actives have a fitted effect of over 45% in size. An outline of the steps:
as §6

Experiment [17] in a line: A CellTox Green Cytotoxicity Assay to monitor cytotoxicity in HepG2 cells - 40 hour (AID 1224879). Further: nearly all actives have a fitted effect of over 40% in size. Further: potency means the concentration at half of the fitted maximal effect. The essentials: as §6
Experiment [18] in a line: qHTS RealTime-Glo MT Cell Viability Assay in HEK293 cells - 0 hour (AID 1224880). The essentials:
as §5

A short description of experiment [19]: qHTS assay to identify small molecule agonists of H2AX - cell viability counter screen (AID 1224847; calls by dose curve; further: top concentration of the series differs between compounds; nearly all actives have a fitted effect of over 30% in size). An outline of the steps:
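Viability of CHO-K1 (wild type) cells after 3 hr compound exposure was measured by CellTiter-Glo luminescence.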

The nature of experiment [20]: qHTS RealTime-Glo MT Cell Viability Assay in HEK293 cells - 16 hour (AID 1224872). An outline of the steps: as §2

Structures are written as SMILES. A number with no mark means an inactive call. Records with an inconclusive call do not appear. Activity calls are given as the source filed them. Unless noted, the call rests on the fitted dose curve; in most records, active means well fitted curve in the direction sought with a large enough effect in the repeat runs; inconclusive means weak or mixed curves; inactive means no such curve, though single readings can be large; an effect the other way counts as inactive or inconclusive.
On the % scale 0 is the no-effect control and ±100 the full control effect.

Turning to `CN1CCN(C2=Nc3ccccc3Sc3ccc(Cl)cc32)CC1`, the Potency entry in experiment [1], in [2], in experiment [4], in experiment [6], in experiment [7] and in experiment [8] was “inactive” in each case. Besides, the Potency entry in experiment [9], in [10], in [11], in [13], in experiment [14] and in [15] was “inactive” throughout. In addition, the Potency result in [16], in [17] and in [18] was “inactive” in each case. In addition, the outcome in experiment [3] was inactive. In addition, the activity change, positive = activation in experiment [5] is 1.89% [at 42.5 µM]. For the same compound, in [12], the max response was -9.09%.

As to `COCCCCCCCCOCCC[Si](C)(O[Si](C)(C)C)O[Si](C)(C)C`, the Potency result in experiment [1], in [2], in experiment [6], in experiment [8], in experiment [9] and in experiment [11] was “inactive” each time. Further, the Potency entry in experiment [13], in experiment [14], in [15], in experiment [16] and in experiment [18] was “inactive” in each case. Further, the compound was called inactive in [3]. Besides, the Potency is 2.75 µM (active) in experiment [12] and 21.9 µM (active) in experiment [17].

On to `Oc1ccc(O)c2c(O)cccc12`, for which the Potency entry in [1], in [2], in [19], in experiment [4], in [6] and in experiment [7] was “inactive” each time. The Potency entry in experiment [8], in experiment [9], in experiment [10], in experiment [11], in experiment [13] and in [14] was “inactive” throughout. Besides, the Potency entry in [15], in experiment [16] and in experiment [17] was “inactive” in each case. Further, the activity change, positive = activation in [5] was 1.72%. Besides, in experiment [12], the max response is -0.428%.

For `CCCCCCCCN(C)C`, the Potency entry in experiment [1], in [2], in experiment [4], in [6], in experiment [7] and in experiment [8] was “inactive” each time. For the same compound, the Potency result in [9], in [10], in experiment [11], in experiment [13], in experiment [14] and in experiment [15] was “inactive” in each case. The Potency entry in experiment [16], in [17] and in [18] was “inactive” throughout. Moreover, the result in [3] was inactive. Also, the activity change, positive = activation in [5] was 2.41%. Also, the max response in experiment [12] is 16%.

For the compound `Cc1cccc(OCCOc2cccc(C)c2)c1`, the Potency result in experiment [1], in experiment [2], in experiment [4], in experiment [6], in experiment [7] and in [8] was “inactive” throughout. For the same compound, the Potency entry in [9], in [10], in experiment [11], in [13] and in [15] was “inactive” throughout. Further, the result in experiment [3] was inactive. In [5], the activity change, positive = activation was 10.4%. Besides, the max response in [12] was -15.5%.

Consider `CCOC(=O)CC(C)C`, for which the Potency entry in [1], in experiment [2], in [6], in experiment [8], in experiment [9] and in experiment [10] was “inactive” throughout. Also, the Potency result in [20], in [11], in experiment [13], in experiment [14], in experiment [15] and in [16] was “inactive” in each case. The Potency result in experiment [17] and in [18] was “inactive” in each case. In addition, the result in experiment [3] was inactive. For the same compound, the max response in experiment [12] was 6.18%.

For the compound `CCCC(C)C`, the Potency result in experiment [1], in [2], in experiment [6], in experiment [8], in experiment [9] and in [10] was “inactive” throughout. Besides, the Potency entry in experiment [11], in experiment [13], in [14], in experiment [15], in experiment [16] and in experiment [17] was “inactive” each time. Further, in [18], the Potency entry was “inactive”. The outcome in experiment [3] was inactive.
